rTrxR1 inhibitor = inhibitors of rat thioredoxin reductase 1. O89049. recombinant rTrxR1, NADPH fluorescence consumption, selenite substrate. Potency, µM (doses to about 114 µM), inactives show at the highest dose activity change, negative = inhibition, hits mostly inhibitors. actives 1% (n = 390,000). AID 588453; note: nearly all actives have a fitted effect of over 65% in size
Target sequence (O89049 whole entry, looked up): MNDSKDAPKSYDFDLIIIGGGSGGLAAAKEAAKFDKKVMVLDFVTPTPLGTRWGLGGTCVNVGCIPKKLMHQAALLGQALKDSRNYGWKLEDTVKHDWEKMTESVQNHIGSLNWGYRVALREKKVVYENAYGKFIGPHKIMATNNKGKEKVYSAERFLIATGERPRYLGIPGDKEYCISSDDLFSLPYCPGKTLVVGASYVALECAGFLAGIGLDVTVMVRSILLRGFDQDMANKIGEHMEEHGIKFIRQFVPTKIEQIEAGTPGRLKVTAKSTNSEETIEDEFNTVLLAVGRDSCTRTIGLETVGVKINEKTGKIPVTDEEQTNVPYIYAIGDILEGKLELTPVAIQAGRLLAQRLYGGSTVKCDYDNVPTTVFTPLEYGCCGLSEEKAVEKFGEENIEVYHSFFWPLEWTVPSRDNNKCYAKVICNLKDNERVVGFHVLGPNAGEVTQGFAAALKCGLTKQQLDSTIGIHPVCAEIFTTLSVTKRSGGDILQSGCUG
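Rat TrxR1 (90 nM in the dispensed reagent) was pre-reduced with 400 uM NADPH for 5 min at room temperature, then incubated with compound for 15 min. After 400 uM selenite was added, NADPH fluorescence (Ex 340/Em 450 nm) was followed for 8 min.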
GLS inhibitor = blocks human kidney-isoform glutaminase activity; O94925; Potency, µM (top dose mostly 45.5 µM), inactives show at the highest dose activity change, negative = inhibition, most hits filed as inhibitors; AID 624170; GLS enzymatic activity, qHTS titration; actives 0.21% (n = 410,000)
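Human kidney-isoform GLS in 45 mM KH2PO4 pH 8.2, 0.02% Tween-20, with compound, started with 1mM L-Glutamine (added stock). Glutamate oxidase/HRP/Amplex red coupled fluorescence read at start and after 30 min at RT.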
TrxR1 substrate = is turned over as a substrate by rat TrxR1 | purified TrxR1 substrate turnover, NADPH consumption readout | Potency, µM (titrated, usually from 114 µM), without a hit: top-dose activity change, negative = substrate turnover | actives 0.01% (n = 390,000) | AID 588456; note: nearly all actives have a fitted effect of over 50% in size
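Rat TrxR1, dispensed at 90 nM, was prereduced with 400 uM NADPH (final) for 5 min at ~22 deg C, then incubated with compound 15 min before 400 uM selenite. A first-read NADPH fluorescence drop versus no-compound background flagged substrates.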
mIDH1 inhibitor = human IDH1 R132H inhibition | O75874 | IDH1-R132H enzyme, NADPH consumption, diaphorase/resazurin fluorescence | Potency, µM (series often up to 76.6 µM), for inactives: at the highest dose activity change, negative = inhibition, actives largely listed as inhibitors | actives 0.093% (n = 390,000) | AID 602179; note: nearly all actives have a fitted effect of over 65% in size
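IDH1-R132H (0.5 ug/mL dispensed) in pH 7.5 Tris buffer was preincubated 30 min with compound, then given a substrate mix of 0.016 mM NADPH and 2 mM alpha-KG for 80 min at room temperature; remaining NADPH was read by diaphorase/resazurin fluorescence.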
Numbers without * were called inactive; ? = inconclusive; . = no result shown; [ ] = another dose, or the depositor's remark. Compounds with a hit are over-represented: about 1.2% of the library has one in this group of screens. Calls come from the whole dose curve; as a rule, active = well fitted curve in the direction sought with a large enough effect; inconclusive = small, poorly fitted or top-dose-only effect, or another doubt; inactive = no such curve, though single readings can be large; an effect the other way counts as inactive or inconclusive. % is set by controls: 0 for no effect and ±100 for the full control effect; potency is the fitted concentration of half-maximal effect.

SMILES | rTrxR1 inhibitor | GLS inhibitor | TrxR1 substrate | mIDH1 inhibitor
Cc1ccc(N(C(=O)CCC(=O)Nc2cc(C)on2)C(C(=O)NC2CCCC2)c2cccs2)cc1 (stereo not drawn) | 0% | 8% | -5% | -17%
O=C(CC(Sc1ccc(Br)cc1)C(=O)O)c1ccc(F)cc1 (stereo not drawn) | 28µM* | 15% | 2% | -1%
O=C(NCc1cccnc1)/C(=C\c1ccc(-c2cccc(Cl)c2)o1)S(=O)(=O)c1ccccc1 | 11µM* | 9% | -7% | -6%
Cc1ccc(NC2CC(=O)N(c3ccc(C)cc3)C2=O)cc1 (stereo not drawn) | 25µM* | -4% | -3% | 2%
COc1ccc(C2C(C#N)=C(N)N(c3cccnc3)C3=C2C(=O)CC(C)(C)C3)cc1OC (stereo not drawn) | 18µM* | 2% | -5% | 7%
COc1cc(C=NCc2ccccc2)ccc1O | . | 25% | . | -1%
COc1ccc(C(=O)CCN2CCc3cc(OC)c(OC)cc3C2)cc1 | 0.89µM* | -1% | -5%[57.1 µM] | 1%
Cc1cc(C)nc(SCC(=O)Nc2ccc(Br)cn2)n1 | 23%[57.1 µM] | -2% | 7% | 4%
O=C(O)C1Nc2ccc(Br)cc2C2C=CCC12 (stereo not drawn) | 20µM* | 7.9µM* | -1% | -6%
COC(=O)c1ccccc1NC(=O)c1nc(S(=O)(=O)Cc2cccc(C)c2)ncc1Cl | 1.4µM* | -3% | 8% | -20%
CCOc1cc(C(=O)NCc2nc(-c3cccc(C)c3)no2)cc(OCC)c1OCC | 11% | -11% | -4% | -8%
Cc1cc(Oc2ccc(Cl)cc2Cl)nc(C#N)n1 | -1% | . | 3% | .
Cc1nc([N+](=O)[O-])c(C(=O)OCc2ccccc2Br)n1C | 6%[57.1 µM] | 4% | -4% | 5%
CCOc1ccc(N2C(=O)CC(NCC#N)C2=O)cc1 (stereo not drawn) | 22µM* | -7% | 3% | -7%
COc1ccc(Br)cc1CNC(=O)c1nn(-c2ccc(C)cc2)c(=O)c2c1c1ccccc1n2C | 10% | 2% | -2% | 4%
O=C(CN1CCN(c2ccc(F)cc2)CC1)c1ccc2c(c1)OCO2 | 25µM* | 18% | 4% | 3%
CCn1cc(C(=O)N2CCN(c3ccccc3)CC2)c(=O)c2cc(S(=O)(=O)N3CCCC3)ccc21 | 4% | 18% | -10% | -16%
COc1ccc(N2CCN(C(=O)c3nc(SC)ncc3Cl)CC2)cc1 | 12% | 39% | 3% | 8%
COc1cc(C=C(C#N)c2ccc([N+](=O)[O-])cc2)ccc1O | . | -3% | . | -3%
NS(=O)(=O)c1ccc(NC(=O)CCn2c(=O)oc3ccccc32)cc1 | 12% | 6% | 3% | 5%
CCCCCC(=O)N(c1ccc(OCC)cc1)S(=O)(=O)c1ccc2c(c1)n(C)c(=O)n2C | 6% | -4% | 2% | .
CCSc1nnc(NC(=O)C2Cc3ccccc3CN2C(=O)c2ccco2)s1 (stereo not drawn) | 32µM* | 5% | -2% | -2%
Cc1ccc(CNC(=O)c2nc(S(=O)(=O)Cc3ccc(C)cc3)ncc2Cl)cc1 | ? | -6% | 3% | 0%
CCCCOc1cccc(C(=O)N(Cc2ccc(Cl)cc2)C2CCS(=O)(=O)C2)c1 (stereo not drawn) | 15% | 0% | 0% | 18%
COc1cc2c(NC3CCN(C(C)C)CC3)nc(N3CCCN(C)CC3)nc2cc1OCCOCCN1CCCC1 | -19% | . | 110% | .
SMILES | rTrxR1 inhibitor | GLS inhibitor | TrxR1 substrate | mIDH1 inhibitor
Nc1nc(Cl)nc2c1ncn2[C@@H]1O[C@H](COP(=O)(O)OP(=O)(O)OP(=O)(O)O)[C@H](O)[C@H]1O | 2% | . | . | .
Cc1nc([N+](=O)[O-])c(N2CCOCC2)n1Cc1ccccc1 | 7% | 0% | -8% | -2%
O=[N+]([O-])c1nccn1CO[C@@H](CO)[C@H](O)CO | . | -1% | . | .
Cc1cc(O)c(C(c2ccccc2Cl)N2CCN(c3ccccc3)CC2)c(=O)n1Cc1ccco1 (stereo not drawn) | ? | 42% | 2%[57.1 µM] | 14%
O=C1C(Cl)=C(Nc2ccccc2O)C(=O)N1c1ccccc1 | 45µM* | 20% | -4% | 4%
O=C(/C=C/c1ccco1)Nc1ccc2c(c1)OCO2 | 71µM* | 6% | -13% | 9%
COc1ccc(CCNC(=O)CCc2cn(Cc3ccc(C)cc3)c3ccccc23)cc1OC | 29% | 0% | 5% | -6%
COc1ccc(C(C#N)N2CCC(c3ccccc3)=N2)cc1 (stereo not drawn) | 16µM* | 3% | 8%[57.1 µM] | 9%
O=S(=O)(Nc1cc(Sc2cccc3cccnc23)c(O)c2ccccc12)c1ccc(F)cc1 | 22µM* | 0% | -14% | 19%
CCOc1cccc(C(=O)NC(=S)Nc2ccc(N3CCN(CC)CC3)cc2)c1 | -51% | 0% | -10%[57.1 µM] | 6%
C/C=C1\COC(C(=O)NC)(C(F)(F)F)C=C1C=C1CCCCC1 (stereo not drawn) | 1.4µM* | . | 0% | .
COc1ccc(C2C(CC(=O)O)=C(O)C(=O)N2c2ccccc2)cc1 (stereo not drawn) | 32µM* | 29% | 3% | 1%
O=C(c1ccccc1)n1nnc2ccccc21 | 5µM* | ? | -2% | -1%
CCc1ccc(N(CC)C(=O)c2cc3c(=O)oc4ccc(C)cc4c3s2)cc1 | 27% | 0% | 6% | -6%
Cc1ccc(Nc2c(-c3ccccc3O)nc3cnccn23)cc1 | 11%[11.4 µM] | 7.9µM* | 6%[11.4 µM] | -2%
O=c1c(C(c2ccccc2)c2c(O)nc3n(c2=O)CCS3)c(O)nc2n1CCS2 | 7.1µM* | 15% | -3% | -1%
S=c1[nH]c(-c2ccccc2)cn1/N=C/c1ccncc1 | -21% | 10µM* | 6% | 16%
O=C(CC1Sc2ncnn2C1=O)Nc1ccc(Br)cc1 (stereo not drawn) | 1.4µM* | 19% | 12%[57.1 µM] | -9%
Cc1ccc(N2CCN(C(=O)c3ccccc3NC(=O)/C=C\C(=O)O)CC2)cc1 | 50µM* | 9% | 1% | 1%
O=C1NC(=S)S/C1=C\c1ccc(SCc2ccco2)o1 | 8.9µM* | 11µM* | -3% | -6%
CCOC(=O)N1CCN([N+]([O-])=NOc2cc(O/N=[N+](\[O-])N(C)C)c([N+](=O)[O-])cc2[N+](=O)[O-])CC1 | 28µM* | . | -17% | .
CCOC(=O)c1ccc2c(c1)[C@@H]1C=CC[C@@H]1[C@H](c1cccc(OC)c1OC)N2 | 18% | 2% | 4% | -17%
CSc1nc(-c2ccco2)nn1C(=O)c1ccccc1 | 20µM* | 24% | -13% | 3%
CCOc1cccc(C2C=C(c3ccc4c(c3)OCO4)NC(c3ccccc3Cl)N2)c1O (stereo not drawn) | -7% | . | -1% | .
CC(C)Oc1ccc(CNC(=O)C2CCN(C(=O)N3CCOc4ccc(Cl)cc43)CC2)cc1 | 10% | -3% | 2% | 0%
Cc1ncnc2nc[nH]c12 | 23% | . | 6% | .
Cn1c(N2CCOCC2)nc2c1c(=O)n(Cc1ccc(Cl)cc1)c(=O)n2C | -8%[57.1 µM] | 13µM* | -1%[57.1 µM] | -7%
COc1ccc(C2C(C(N)=O)=C(C)Nc3nc(CCCO)nn32)c(OC)c1 (stereo not drawn) | 22% | -1% | 1% | -5%
